{
  "source": "PubChem BioAssay (NCI)",
  "note": "This is part of a sample that, as a whole, favours compounds with a hit. Of some 79,000 tested, about 15% had one in any assay. Values without a mark were called inactive. The source made the active and inactive calls. No stated cut-off is given here; in the data, active means growth inhibition above about 70%; inactive means the rest.",
  "data": [
    {"assay": "NCI Yeast Anticancer Drug Screen. Data for the wt1 strain (AID 149);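 further: 0% = growth of vehicle-treated wt1 cultures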", "conditions": "S. cerevisiae wt1 strain (SPY 50644) growth inhibition; at 33.0 µM; active compounds read high", "outline": "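Readout: yeast growth inhibition, normalised to vehicle controls, in the wt1 strain exposed to test compounds.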", "values": [
      {"smiles": "COc1ccc2nc3cccc([N+](=O)[O-])c3c(NCCNCCN(C)C)c2c1", "growth inhibition": "-1%"},
      {"smiles": "Cc1cccc(/C=N/NC(=S)NC2CCCCC2)n1", "growth inhibition": "10%"},
      {"smiles": "COC(=O)C(=O)c1c(-c2ccc(Cl)c(Cl)c2)[nH]c2[nH]n(-c3ccccc3)c(=O)c2c1=O", "growth inhibition": "54%"},
      {"smiles": "c1ccc([P+](CCN2Cc3ccccc3C2)(c2ccccc2)c2ccccc2)cc1", "growth inhibition": "38%"},
      {"smiles": "Cc1cc(C)c2[s+]snc2c1", "growth inhibition": "9%"},
      {"smiles": "CC(C)(Br)C(=O)/C=C/c1ccccc1", "growth inhibition": "10%"},
      {"smiles": "Cc1ccc(S(=O)(=O)NC(=O)C2C(=O)CC3(CCCCC3)CC2=O)cc1", "growth inhibition": "67%"},
      {"smiles": "NC(=S)N1N=C2c3ccccc3CC[C@H]2[C@@H]1c1ccc(Cl)cc1", "growth inhibition": "46%"},
      {"smiles": "O=[N+]([O-])/C=C/c1cc2ccc3ccccc3c2[nH]1", "growth inhibition": "79% (active)"},
      {"smiles": "O=C1C(=C2CCCC2)CCC1CN1CCCCC1", "note": "(stereo unspecified)", "growth inhibition": "30%"},
      {"smiles": "OC(CC(O)(C(F)(F)F)C(F)(F)F)c1ccc(C(O)CC(O)(C(F)(F)F)C(F)(F)F)cc1", "note": "(stereo unspecified)", "growth inhibition": "99% (active)"},
      {"smiles": "COc1cc2c(cc1OC)[C@@H](Nc1ccc(C#N)cc1)C1COC(=O)[C@@H]1C2c1cc(OC)c(O)c(OC)c1", "note": "(stereo partly specified)", "growth inhibition": "6%"},
      {"smiles": "O=c1cccccc1[O-].O=c1cccccc1[O-].O=c1cccccc1[O-].[Eu+3]", "growth inhibition": "97% (active)"},
      {"smiles": "O=C1c2ccccc2C(=O)c2sc(Nc3ccccc3Cl)nc21", "growth inhibition": "99% (active)"},
      {"smiles": "NC(CCCCCCCCCCCCC(N)C(=O)c1ccccc1)C(=O)c1ccccc1", "note": "(stereo unspecified)", "growth inhibition": "95% (active)"},
      {"smiles": "CC1=C(C)C(=O)C2=C(OCCO2)C1=O", "growth inhibition": "-4%"},
      {"smiles": "c1ccc(-c2cc(C3CO3)c3ccccc3n2)cc1", "note": "(stereo unspecified)", "growth inhibition": "2%"},
      {"smiles": "S=C1C(=Nc2ccccc2)N(c2ccccc2)/C(=N\\c2ccccn2)N1c1ccccc1", "growth inhibition": "98% (active)"},
      {"smiles": "CCC(OC(C)=O)C1CC(C(C)C)CCC1C", "note": "(stereo unspecified)", "growth inhibition": "2%"},
      {"smiles": "CC(C)=CCc1c2c(c(O)c3c(=O)c(-c4ccc(O)c(O)c4)coc13)C=CC(C)(C)O2", "growth inhibition": "93% (active)"},
      {"smiles": "O=C(NC(N1CCN(c2cc3c(cc2F)c(=O)c(C(=O)O)cn3C2CC2)CC1)(C(F)(F)F)C(F)(F)F)c1ccccc1", "growth inhibition": "8%"},
      {"smiles": "Fc1cc(F)c(F)c(S)c1F", "growth inhibition": "36%"},
      {"smiles": "COc1ccc2cc3c4cc5c(cc4cc[n+]3cc2c1OC)OCO5", "growth inhibition": "84% (active)"},
      {"smiles": "CCCCCCCCNCCCCCCCC", "growth inhibition": "96% (active)"},
      {"smiles": "Nc1cc(Cl)ccc1Nc1ccccc1", "growth inhibition": "-17%"},
      {"smiles": "O=C(/C(=C/c1ccc(O)cc1)c1ccccc1)c1ccccc1", "growth inhibition": "98% (active)"},
      {"smiles": "O=Cc1ccccc1C=O", "growth inhibition": "0%"},
      {"smiles": "C1=CCN([B-](c2ccccc2)[C+]2CCCCC2)C=C1", "growth inhibition": "64%"},
      {"smiles": "CC/C(=C(\\c1ccccc1)c1ccc(OCC[N+](C)(C)C)cc1)c1ccccc1", "growth inhibition": "99% (active)"},
      {"smiles": "O=S(=O)(c1cccc(C(F)(F)F)c1)N1c2ccccc2-n2cccc2C1c1cccnc1", "note": "(stereo unspecified)", "growth inhibition": "92% (active)"},
      {"smiles": "Nc1ccc2c(c1)C(=O)c1c(F)cccc1-2", "growth inhibition": "-2%"},
      {"smiles": "CN(C)/C(=N/C(=S)Nc1ccccc1)SCc1ccccc1", "growth inhibition": "6%"},
      {"smiles": "CCN(CC)C(=S)N/N=C(\\C)c1ccccc1O", "growth inhibition": "98% (active)"},
      {"smiles": "CC(C)OC(=O)NNc1cc(Cl)ccc1Cl", "growth inhibition": "34%"},
      {"smiles": "CC(C)CCC[C@@H](C)[C@H]1CC[C@H]2[C@@H]3CC[C@H]4C[C@H](N)CC[C@]4(C)[C@H]3CC[C@]12C", "growth inhibition": "-2%"},
      {"smiles": "O=C1c2ccccc2-c2ccc(N=Cc3ccccc3)cc21", "growth inhibition": "27%"}
    ]}
  ]
}
